# Source: PubChem BioAssay (National Center for Advancing Translational Sciences (NCATS))
# The sample as a whole holds a higher share of hits than the screen did.
# Pf Dd2 growth: Plasmodium falciparum Dd2 growth inhibition. AID 1347417. Potency, µM (doses to about 28.9 µM), for the others: at the highest dose activity, negative = inhibition, hits mostly inhibitors. hit rate 4.3% among 120,000. P. falciparum Dd2 growth, SYBR Green, 72 h; active means well fitted inhibition curve with a large enough effect;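 further: plate controls were DMSO vehicle for no effect and reference drug for full effect; nearly all actives have a fitted effect of over 65% in size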
#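 Infected erythrocytes (Dd2, 0.3% parasitemia, 2.5% hematocrit final) are added to compound in RPMI-1640/Albumax II medium, grown 72 h at 37C in low oxygen, then lysed with saponin/Triton-X containing SYBR Green and read by fluorescence.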
# The depositor's hits bear a star; i = inactive; [ ] = another dose, or the depositor's remark. Potency means the concentration at half of the fitted maximal effect.
SMILES,Pf Dd2 growth
CC1=C[C@@H](CNS(=O)(=O)c2cccs2)[C@H](C(C)C)C[C@H]1CC(=O)NCc1ccc(C#N)cc1,i
c1coc(-c2nc3ccncc3[nH]2)c1,-24%[44.1 µM]
Cc1cccc(NC(=O)C(=O)NCC(c2ccc3c(c2)OCO3)N2CCN(c3ccccc3)CC2)c1 (configuration not stated),-26%
Cc1ccc(CNC(=O)Cn2c(-c3cccs3)cc3cc(Cl)ccc32)cc1,-10%
CC(C)CNC1(Cc2cc(CN(C)C)on2)COC1,12%[44.1 µM]
CCOC(=O)c1ccc(NC(=O)Cn2nc3n(c2=O)CCCC3)cc1,-12%
Cc1noc([C@@H]2CN(C(=O)c3cc(C)n(Cc4ccco4)c3C)C[C@H]2C(N)=O)n1,-5%
O=C(NCc1cccs1)c1nc2sccn2c1Br,-9%
CCNC(=O)c1sc2ncnc(NC[C@H]3C[C@@H]4C=C[C@H]3C4)c2c1C,-6%
Cc1cccc(N2Cc3c(NCc4ccc5c(c4)OCO5)ncnc3N(C)CC2=O)c1,-28%
COc1cccc(Cn2c(C)c(CNC3CCCCC3)c(C(=O)O)c2C)c1,13%
CCc1nc(-c2c3n(c(=O)n(Cc4ccc(C)cc4)c2=O)CCCC3)no1,-20%
COc1cccc(C(=O)N2CCCC(c3[nH]ccc3C(N)=O)C2)c1OC (configuration not stated),29%
CC(=O)Nc1cccc(-c2cc3c(ccn3C)c(C(=O)NCCc3cnc[nH]3)n2)c1,5µM*
CCOC(=O)c1c(C)oc2ncnc(Nc3ccc(CC)cc3)c12,i
COc1cc(NC(=O)Cn2c(-c3ccc(F)cc3)nc(C)c(CCO)c2=O)cc(OC)c1,11µM*
N#Cc1ccc(C(=O)N2CCCCCNC(=O)[C@@H]3CCCC[C@@H]32)cc1,14%
CCOC(=O)c1cnc2c(ccc3ccccc32)c1Nc1ccc(C(C)=O)cc1,5µM*
COc1ccc(C(=O)N2CCC3(C2)C(=NC2CCCCC2)NC(=O)N3c2cccc(OC)c2)cc1 (configuration not stated),32%
CC(C)c1ccc(NC(=O)C(Cc2ccccc2)n2cccc2)cc1 (configuration not stated),i
CC(C)CCN1CCc2[nH]nc(C(=O)N(C)C)c2C1,7%
CN(C)c1nsc(N2CCC3(CC2)C(C(=O)O)CC(=O)N3C)n1 (configuration not stated),0%
Cc1ccc(NC(=O)N2CCC3(CC2)Oc2ccccc2C(=O)N3Cc2ccc(F)cc2)cc1,11µM*
CC(C)c1nc2ccc(C(=O)NCCCN3CCN(c4cccc(Cl)c4)CC3)cc2o1,-2%
CC(=O)C1=C(c2cccc([N+](=O)[O-])c2)N(C(C)=O)n2c(nnc2-c2ccc(C)cc2)S1,15%
SMILES,Pf Dd2 growth
CCn1nccc1C(=O)NCCc1ncc(C)n1CCOC,1%
COc1ccccc1NC(=O)CN1C(=O)C2(SCC(=O)N2c2ccc(C)c(C)c2)c2ccccc21 (configuration not stated),10µM*
CNCc1ccccc1OC,1%[44.1 µM]
CC(C)S(=O)(=O)N1CCC(F)(c2nc(-c3ccccc3)no2)CC1,-13%
Cc1cc(OCCN2CCOCC2)c(C)c2c1CC[C@@H]([C@H](C)C(=O)NC(C)(C)C)C2,i
COC(=O)CC[C@H]1CNC(=O)[C@@H]2[C@@H](CCN2Cc2ncc[nH]2)N1C,5%[44.1 µM]
Cc1nn(C)c(C)c1S(=O)(=O)N[C@@H]1COCC[C@H]1OCc1ccccn1,-9%
CN(CC1CCCN(CCc2cccc(C(F)(F)F)c2)C1)C(=O)c1ccc2[nH]ccc2c1 (configuration not stated),10µM*
O=C(C1CC1)N1CCCC(c2nc(CCOCC3CCOCC3)no2)C1 (configuration not stated),-4%
O=C(NCc1ccc2c(c1)OCO2)c1ccc(N2CC3CC(C2)[C@H]2CCCC(=O)N2C3)nc1 (some centres not stated),i
COc1cc(C(=O)Nc2nc3c(s2)C[C@]2(C)CC[C@@H]4[C@H](OC(=O)[C@H]4C)[C@H]2[C@@H]3C)cc(OC)c1OC,-25%
COc1ccc(C(=O)N2C[C@@H]3C[C@H](C2)c2c(NC(=O)Nc4ccccc4OC)ccc(=O)n2C3)cc1,19%
Cc1c(Cl)cccc1NC(=O)Cn1cccc1-c1nc(-c2ccc(F)cc2)no1,87%
COCc1cc(=O)n(CC(=O)Nc2ccc(C)cc2C)c(N2CCOCC2)n1,-4%
O=c1cc(-c2ccccc2)c2ccc3c(c2o1)CN(Cc1ccccc1)CO3,1µM*
Cc1ccc(NC(=O)Cn2cc(C(=O)c3ccco3)c3ccccc32)cc1,11µM*
CCOC(=O)c1[nH]c(C)c(CCC(=O)NCc2cccc(Cl)c2)c1C,-16%
COCC(=O)Nc1ccc(-c2noc([C@@H]3CCCN3Cc3cc4ccccc4o3)n2)cn1,-16%[44.1 µM]
C[C@H]1[C@@H]2[C@@H](O)C([C@H](C)C(=O)NC3CC3)CC[C@@]2(C)CC[C@@H]1NC(=O)c1cnccn1 (some centres not stated),i
Cc1ccc(C(=O)N2CCCC(n3cc(-c4nc(C5CC5)no4)nn3)C2)s1 (configuration not stated),-7%
O=C(O)Cn1ccc2cc(OCc3cccc(-c4ccc(F)cc4F)c3)cnc21,-12%[44.1 µM]
